Test [1] has as its target Cellular tumor antigen p53 (Homo sapiens) (UniProt P04637). In words: Primary qHTS for small molecule compounds that upregulate eGFP-tagged delta133p53alpha (in N-terminal) cells. (AID 2060322).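 For activation: cells pre-induced with doxycycline then dosed without doxycycline; series mostly up to about 56 µM; 0% = DMSO vehicle and 100% = reference activator.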 Note: nearly all actives have a fitted effect of over 75% in size. Note: potency is the fitted concentration of half-maximal effect. As to conditions: NCI-H358 eGFP-delta133p53alpha fluorescence, 24 h; activation: stronger effect = higher value. The method, boiled down:
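NCI-H358 cells pre-induced 24 h with 10 ng/ml doxycycline for eGFP-delta133p53alpha, plated dox-free and exposed 24 h at 37C to titrated compounds. Fixed, Hoechst-stained; gated GFP peak intensity by laser scanning cytometry, normalized to DMSO (0%) and 57.5 uM 5-azacytidine (100%).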

Test [2] has as its target Aldehyde dehydrogenase, mitochondrial (Homo sapiens) (UniProt P05091). The experiment in a line: qHTS for Inhibitors of the Aldehyde Dehydrogenase Family (ALDH2) Primary screen (AID 2061308;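 note: plate controls were vehicle for no effect and reference inhibitor for full effect; nearly all actives have a fitted effect of over 55% in size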). (qHTS replaces the single test concentration by a dilution series.)
Test [3] deals with Retinaldehyde dehydrogenase 3 (Homo sapiens) (UniProt P47895). The experiment in a line: qHTS for Inhibitors of the Aldehyde Dehydrogenase Family (ALDH1A3) Primary screen (AID 2061315).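 Note: plate controls were DMSO vehicle for no effect and reference inhibitor for full effect.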
The target is the same in test [4]. In words: qHTS for Inhibitors of the Aldehyde Dehydrogenase Family (ALDH1A3) Validation screen (AID 2061312). Note: % is set by controls: 0 for no effect and ±100 for the full control effect; nearly all actives have a fitted effect of over 45% in size.
A short description of test [5]: BET inhibitor-based combinations targeting novel dependencies in MECOM-rearranged (r) AML: SET-2 cell line (AID 2202231).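 Note: plate controls were DMSO treated cells for no effect and wells without cells for full effect; nearly all actives have a fitted effect of over 35% in size.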 As to conditions: SET-2 AML cells viability, CellTiter-Glo luminescence, 48 h; viability: stronger effect = lower value, series mostly up to about 46 µM. The method, boiled down:
(§1)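 500 cells/well; 11-pt dose curve; 48 h, standard incubator; CellTiter-Glo luminescence after 15 min RT; DMSO/empty-well normalization; AUC plus Z-AUC (mean-centered within each line).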
In general terms: In ATP-based viability assays light output follows the ATP content of the culture.

A short description of test [6]: BET inhibitor-based combinations targeting novel dependencies in MECOM-rearranged (r) AML: AML-194 cell line (AID 2202237; note: nearly all actives have a fitted effect of over 40% in size; note: potency is the fitted concentration of half-maximal effect). The method, boiled down: as §1
Test [7] is described as follows: BET inhibitor-based combinations targeting novel dependencies in MECOM-rearranged (r) AML: AML-191 cell line (AID 2202236; note: nearly all actives have a fitted effect of over 35% in size; note: potency is the fitted concentration of half-maximal effect). The method, boiled down:
as §1

The nature of test [8]: BET inhibitor-based combinations targeting novel dependencies in MECOM-rearranged (r) AML: HNT-34 cell line (AID 2202234).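 Note: plate controls were vehicle wells for no effect and cell-free wells for full effect; nearly all actives have a fitted effect of over 35% in size.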 A digest of the protocol:
(§2)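 Cells were plated at 500 per well and exposed to each drug across an 11-point dose range for 48 hr at standard incubator conditions. Viability was read by CellTiter-Glo luminescence, and activity was expressed as AUC and per-cell-line Z-transformed AUC.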

The nature of test [9]: BET inhibitor-based combinations targeting novel dependencies in MECOM-rearranged (r) AML: UCSD-AML1 cell line (AID 2202235). Note: nearly all actives have a fitted effect of over 40% in size. Note: potency is the fitted concentration of half-maximal effect. A digest of the protocol: as §2
Test [10] in a line: BET inhibitor-based combinations targeting novel dependencies in MECOM-rearranged (r) AML: MV-4-11 cell line (AID 2202233). Note: potency is the fitted concentration of half-maximal effect; nearly all actives have a fitted effect of over 45% in size. The method, boiled down: as §2
A short description of test [11]: BET inhibitor-based combinations targeting novel dependencies in MECOM-rearranged (r) AML: OCI-AML3 cell line (AID 2202232). Note: potency is the fitted concentration of half-maximal effect; nearly all actives have a fitted effect of over 35% in size. As to conditions: Potency: OCI-AML3 viability. The method, boiled down: as §1

Each structure is given as a SMILES string. Values joined by “and” are separate entries in the source; they are usually repeats but may differ in a detail not shown here. Equal entries are not always repeated. Results filed as inconclusive are left out. A number with no mark means an inactive call. Active and inactive are the calls of the source. Calls come from the whole dose curve; as a rule, active = well fitted curve in the direction sought with a large enough effect; inconclusive = small, poorly fitted or top-dose-only effect, or another doubt; inactive = no such curve, though single readings can be large; an effect the other way counts as inactive or inconclusive.

Cellular tumor antigen p53 (Homo sapiens), sequence (P04637 whole entry, looked up): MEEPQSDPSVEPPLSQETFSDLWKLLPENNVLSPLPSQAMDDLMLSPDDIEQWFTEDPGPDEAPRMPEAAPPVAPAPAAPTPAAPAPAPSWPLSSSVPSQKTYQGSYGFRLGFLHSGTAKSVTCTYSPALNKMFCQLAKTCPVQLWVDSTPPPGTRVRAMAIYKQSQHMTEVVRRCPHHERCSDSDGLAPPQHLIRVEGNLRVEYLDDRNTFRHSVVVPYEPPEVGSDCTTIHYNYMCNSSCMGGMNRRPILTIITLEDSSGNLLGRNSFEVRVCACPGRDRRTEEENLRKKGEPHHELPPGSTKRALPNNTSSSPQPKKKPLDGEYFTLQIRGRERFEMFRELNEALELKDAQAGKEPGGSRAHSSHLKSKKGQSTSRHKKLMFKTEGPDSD

`CC(=O)O[C@@H]1[C@H]2CC[C@H]3[C@@](C)(O)[C@@H]4C[C@H](O)C(C)(C)[C@@]4(O)[C@H](O)C[C@@]13C[C@@]2(C)O`: the activation in test [1] is 6.87%. Moreover, the Potency entry in test [2] and in [3] was “inactive” throughout.

Usually viability stands for a read-out of living cells in per cent, often relative to untreated cells. As for `O=C(O)C(=O)c1cn(Cc2ccccc2)c2ccc(-c3ccc(OC(F)(F)F)cc3)cc12`, in test [1], the activation was -6.9% and -6.21%. Moreover, the Potency result in test [2], in test [4], in [3] and in test [6] was “inactive” each time. For the same molecule, the viability in test [5] is 98.6%.

Take `CC12Cc3cn[nH]c3C=C1CCC1C2CCC2(C)C1CCC2(C)O` (stereo not drawn): the activation in [1] was 8.33%. Further, the Potency result in test [2] and in [3] was “inactive” in each case.

With `CCNC(=O)CC1N=C(c2ccc(Cl)cc2)c2cc(OC)ccc2-n2c(C)nnc21` (stereo not drawn), the activation in test [1] was -24.1% and -15% and -22.4%. In addition, the Potency entry in test [2], in test [4] and in test [3] was “inactive” in each case. The Potency in test [7] was 13.2 µM (active).

For `Cc1ccccc1-n1c(Cn2ncc3c(N)ncnc32)nc2cccc(C)c2c1=O`, the activation in test [1] was 66.5% and 6.21%. In addition, the Potency result in [2], in test [4], in test [3], in test [7] and in [6] was “inactive” throughout. Also, the viability in test [5] was 112%.

Consider `CN1C2CCC1CC(OC(=O)N1Cc3ccccc3NC1=O)C2` (stereo not drawn), for which, in test [1], the activation is 1.43%. Further, the Potency result in test [2], in [4] and in test [3] was “inactive” in each case.

Consider `C[C@H](NC(=O)Cc1cc(F)cc(F)c1)C(=O)N[C@@H]1N=C(c2ccccc2)c2ccccc2N(C)C1=O`, for which the activation in [1] was 21%. For the same molecule, the Potency result in [2], in [4] and in test [3] was “inactive” each time.

With `CC(=O)Nc1ccc(OC[C@](C)(O)C(=O)Nc2ccc([N+](=O)[O-])c(C(F)(F)F)c2)cc1`, the activation in test [1] is 44.3% and 23.4%. The Potency entry in test [2], in test [4], in test [3], in test [8], in [9] and in test [7] was “inactive” each time. The Potency entry in test [6] was “inactive”. Also, the viability in [5] is 114%.

For the molecule `O=C(N[C@H]1CN2CCC1CC2)c1cc2cccc(Cl)c2s1`, in [1], the activation is 38.7%. In addition, the Potency result in test [2] and in [3] was “inactive” each time.

With `CCN1C[C@]2(COC)[C@H](O)C[C@H](OC)[C@]34[C@@H]5C[C@]6(O)[C@H](OC(=O)c7ccccc7)[C@@H]5[C@@](O)([C@H]([C@H](OC)[C@H]23)[C@@H]14)[C@@H](O)[C@@H]6OC`, the activation in test [1] is 10.3%. For the same molecule, the Potency entry in test [2] and in test [3] was “inactive” throughout.

In the case of `COC1C(O)C(C)OC(OC2C(CO)O[C@@H](O[C@@H]3CC4CCC5C(CC[C@]6(C)[C@@H](C7=CC(=O)OC7)CC[C@]56O)[C@@]4(C)[C@H](O)C3)C(O)C2O)C1O` (stereo partly drawn), the Potency in test [1] was 5 µM (active). Further, the Potency entry in test [2] and in [3] was “inactive” each time.

As to `C=C[C@H]1CN2CCC1C[C@H]2[C@H](O)c1ccnc2ccccc12` (stereo partly drawn), in [1], the activation was -2.33%. For the same molecule, the Potency result in [2] and in [3] was “inactive” each time.

For `COC(=O)CC1CC2(C(=O)c3c(O)cccc3C2(O)C(=O)OC)C(C)O1` (stereo not drawn), the activation in test [1] was 8.4%. Moreover, the Potency result in [2] and in test [3] was “inactive” throughout.

In the case of `CC[C@@]1(O)C(=O)OCc2c1cc1n(c2=O)Cc2cc3c(OC)cccc3nc2-1`, the Potency in [1] was 6.59 µM (active). The Potency entry in [2] and in test [3] was “inactive” throughout.

With `C=C[C@H]1[C@H](O[C@@H]2O[C@H](CO)[C@@H](O)[C@H](O)[C@H]2O)OC=C2C(=O)OCC[C@H]21`, the activation in test [1] was 6.11%. Moreover, the Potency entry in test [2] and in test [3] was “inactive” each time.

For the molecule `CN1C(=O)c2ccccc2NC(=O)C1Cc1ccccc1` (stereo not drawn), the activation in test [1] was -18.3%. In addition, the Potency result in test [2] and in test [3] was “inactive” in each case.

Turning to `C[C@@H]1CN(Cc2ccc(F)cc2)CCN1C(=O)COc1ccc(Cl)cc1NC(N)=O`, in test [1], the activation is 1.91%. Besides, the Potency result in test [2], in [4], in test [3] and in test [9] was “inactive” in each case. The Potency in test [10] is 14.8 µM (active); in test [7] it was 7.42 µM (active); in test [6], 18.6 µM (active).

Consider `CC(C)[C@@H](CN1CC[C@@](C)(c2cccc(O)c2)[C@@H](C)C1)NC(=O)[C@H]1Cc2ccc(O)cc2CN1`, for which the activation in [1] was 29.1%. The Potency entry in test [2], in test [4] and in [3] was “inactive” in each case.

`CN(C)c1cc2c(cc1Sc1nc3c(N)nccc3n1CCNCC(C)(C)C)OCO2`: in [1], the activation is 5.25%. The Potency result in [2], in test [4] and in test [3] was “inactive” throughout. In addition, the Potency in test [11] was 1.18 µM (active); in [9], 1.32 µM (active).

In the case of `CC1=C2C[C@H]3[C@@H](CC=C4C[C@@H](O)CC[C@@]43C)[C@@H]2CC[C@]12O[C@@H]1C[C@H](C)CN[C@H]1[C@H]2C`, in test [1], the activation was 2.39%. Further, the Potency entry in test [2], in test [4], in test [3], in test [8], in test [9] and in [7] was “inactive” in each case. In addition, the Potency entry in test [6] is “inactive”. Moreover, the viability in [5] is 113%.

As to `Cc1sc2c(c1C)C(c1ccc(Cl)cc1)=N[C@@H](CC(N)=O)c1nnc(C)n1-2`, in test [1], the activation is 10%. Further, the Potency entry in test [2], in test [4] and in test [3] was “inactive” in each case. Moreover, the Potency is 0.0833 µM (active) in test [10] and 0.209 µM (active) in test [7].

Source of the values: PubChem BioAssay (NCATS).
